Screens from PubChem BioAssay.
A selection: hits, their analogues and other compounds. The true share with any hit is near 28%.
hDAT+cocaine – changed hDAT dopamine uptake under cocaine IC80, either direction, primary screen, cocaine antagonist project, cell-based, LLC-PK1 hDAT, [14C]-dopamine uptake, MLSMR. Sodium-dependent dopamine transporter (Homo sapiens), Q01959. B-score at 10 µM. hit rate 1.3% among 110,000. AID 449768, 2010. LLC-PK1 hDAT cells, [14C]-dopamine uptake with cocaine IC80; actives deviate in either direction;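 active = Z score or B-score, a plate-position-corrected score, falls beyond the plate's 99.7% confidence bounds, in either direction; inactive = both scores lie inside the 99.7% bounds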
CYP2C9 inh – blockers of cytochrome P450 2C9 activity – biochemical, luminescence, ADME assay, primary screen; inhibition, % at 5 µM; hit rate 20% among 96,000; AID 777, 2007; CYP2C9 Supersomes, luciferin-H conversion; P11712;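 active = blocking of liver enzyme CYP2C9 beyond about 50% at 5 µM, limit read from the data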
Target sequence (P11712 whole entry, looked up): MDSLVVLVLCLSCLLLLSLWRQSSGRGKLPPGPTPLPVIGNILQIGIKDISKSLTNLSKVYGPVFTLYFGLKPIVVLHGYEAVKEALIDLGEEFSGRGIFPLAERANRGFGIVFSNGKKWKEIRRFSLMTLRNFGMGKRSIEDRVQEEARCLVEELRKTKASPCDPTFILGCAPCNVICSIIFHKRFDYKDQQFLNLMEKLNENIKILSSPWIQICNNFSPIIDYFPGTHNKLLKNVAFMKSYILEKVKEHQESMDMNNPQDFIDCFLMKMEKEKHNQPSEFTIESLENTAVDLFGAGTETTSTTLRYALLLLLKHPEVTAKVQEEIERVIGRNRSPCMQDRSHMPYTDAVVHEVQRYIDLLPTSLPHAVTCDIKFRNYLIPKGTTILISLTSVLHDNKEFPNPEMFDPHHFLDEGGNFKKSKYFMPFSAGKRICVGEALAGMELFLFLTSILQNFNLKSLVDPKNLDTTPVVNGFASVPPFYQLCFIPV
D1 mod – D1 CRE-luciferase signal change, two-sided – cell-based, HEK293 D1, dopamine EC30, D1 allosteric modulator project, primary screen. D(1A) dopamine receptor (Homo sapiens), P21728. dopamine EC30 potentiation; actives deviate in either direction. B-score at 10 µM. hit rate 5.9% among 58,000;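 active = luminescence count or its row- and column-corrected plate score outside the 99.7% band of the plate's sample wells, on either side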
CYP2C19 act – human CYP2C19 activators, primary screen, biochemical, luminescence. Cytochrome P450 2C19 (Homo sapiens), P33261. recombinant CYP2C19, luciferin-H EGE luminescence; stronger effect = higher value; 0 = fully inhibited enzyme, 1 = untreated enzyme. activation factor at 5 µM. 96,000 tested, under 10 active;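 active = activation factor of at least 2 at 5 µM in the primary screen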
CYP2C9 activ – human CYP2C9 activators, primary screen, biochemical, luminescence. hit rate 1.4% among 96,000. activation factor at 5 µM. Cytochrome P450 2C9 (Homo sapiens), P11712. recombinant CYP2C9, luciferin-H conversion; stronger effect = higher value; factor 1 = untreated enzyme, 0 = blocked;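 active = activation factor of 2 or more for CYP2C9 at a 5 µM dose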
CYP2C19 inh – blockers of cytochrome P450 2C19 activity – biochemical, luminescence, ADME assay, primary screen; P33261; CYP2C19 Supersomes, luciferin-H EGE luminescence, 30 min; inhibition, % at 5 µM; hit rate 21% among 96,000;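 active = CYP2C19 inhibition above a set limit at 5 µM in the primary screen, cut at about 50% in these data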
Of the large screens only hits and unclear results are named; the others gave an inactive call.

CCO[C@H]1OC(C(N)=O)=C[C@@H](c2csc3ccccc23)[C@@H]1CCCO	none (no result: CYP2C9 inh, D1 mod, CYP2C19 act, CYP2C9 activ, CYP2C19 inh)
CCS(=O)(=O)N1CCCC(C(=O)NCCc2ccccc2)C1 (configuration not stated)	none (no result: D1 mod)
CCC(C)(C)NC(=O)CN(Cc1ccc2c(c1)OCO2)C(=O)CCC(=O)Nc1ccccn1	none (no result: CYP2C9 inh, CYP2C19 act, CYP2C9 activ, CYP2C19 inh)
CCOC(=O)Cn1c(=O)oc2cc(S(=O)(=O)NCCCc3ccccc3)ccc21	CYP2C9 inh 68 (no result: D1 mod)
CC(=O)N=c1cccc(NC(C)=O)n1O	none
CCC(C)C(NC(=O)C1CCC(C)CC1)C(=O)NCc1ccccn1 (configuration not stated)	none (no result: D1 mod)
CCOC(=O)c1c(C)nc2c(c1-c1cc(OC)c(OC)c(OC)c1)C(=O)c1ccccc1-2	none (no result: D1 mod)
O=C(NCCc1ccccn1)c1ccc(S(=O)(=O)N2CCCCCC2)cc1	none
COc1cc(NC(=O)c2ccco2)ccc1NC(=O)c1ccccc1Cl	CYP2C9 inh 72, CYP2C19 inh 51
COC(=O)c1cc(Br)ccc1-c1ccc(/C=N/n2nnnc2N)o1	CYP2C19 inh 56
N#CCCN(C(=O)CSc1ccc2c(c1)OCCO2)c1ccccc1	CYP2C9 inh 55.9, CYP2C19 inh 92.8
COC(=O)c1c(NC(=O)CN2CCC(C)CC2)c2c(C)cccc2n1C	none
O=S(=O)(Nc1ccc2c(c1)OCO2)c1ccccc1	CYP2C9 inh 88, CYP2C19 inh 100 (no result: D1 mod)
O=C(c1ccc(N2CCOCC2)cc1)c1cccs1	none (no result: D1 mod)
O=C(NC(O)C(=O)c1cccs1)c1cccnc1 (configuration not stated)	none
COc1cccc(-c2cc(C(=O)N3CCCCCC3)no2)c1	D1 mod -4.9
CCOC(=O)c1c(NC(=O)CSc2nnc(-c3cccc(C)c3)n2CC)sc(C(C)=O)c1C	CYP2C9 inh 94.3 (no result: D1 mod)
CCOc1ccc(-c2nnc(SCC(=O)N(CC)CC)n2N)cc1	CYP2C9 activ 2.1
Cc1ccc(S(=O)(=O)CC(=O)Nc2ccc(S(=O)(=O)Nc3onc(C)c3C)cc2)cc1	CYP2C9 inh 66.7
COc1cccc(NC(=O)Nc2ccc3nsnc3c2)c1	CYP2C9 inh 64.3 (no result: D1 mod)
COCCN(C(=O)c1ccco1)C(C(=O)NC1CCCC1)c1cccs1 (configuration not stated)	none (no result: CYP2C9 inh, D1 mod, CYP2C19 act, CYP2C9 activ, CYP2C19 inh)
CCOC(=O)c1c(C)c(C(=O)NCCCN2CCCC2=O)c(C)n1CC	none
CS(=O)(=O)N1CCC(C(=O)Nc2ccc(Br)cc2F)CC1	none
O=C(NCc1ccncc1)C1CCCCC1	hDAT+cocaine -8 (no result: D1 mod)
CCc1cc(-c2n[nH]c(=S)n2-c2cccc(C)c2)cs1	CYP2C19 inh 63 (no result: hDAT+cocaine, D1 mod)
Cn1c(=O)n(Cc2ccccc2)c(=O)c2c1nc1n2CCS1	CYP2C9 inh 85, CYP2C19 inh 57
Cc1cccc(C(=O)O/N=C/c2c(N3CCOCC3)n(C)c3ccccc23)c1	CYP2C9 inh 85.4 (no result: D1 mod)
Cc1ccc(Cn2nnc3c(=O)[nH]c(C(=O)NCc4ccco4)nc32)cc1	none (no result: D1 mod)
CCC(=O)NCC(=O)OCC(=O)c1ccccc1	none (no result: CYP2C9 inh, D1 mod, CYP2C19 act, CYP2C9 activ, CYP2C19 inh)
CCOC(=O)c1sc(=S)n(-c2ccc3c(c2)OCO3)c1N	CYP2C19 inh 64.5
Cc1nc2ccc(N)cc2s1	none
CC(=O)N(CN1C(=O)c2ccccc2C1=O)c1ccccc1	CYP2C19 inh 59
Cc1ccc(NC(=O)CSc2nnc(-c3ccncc3)o2)cc1	CYP2C9 inh 50.6, CYP2C19 inh 97.5 (no result: D1 mod)
O=c1[nH]c2cc3c(cc2cc1CN(CCc1ccccc1)Cc1nnnn1C1CCCC1)OCCO3	none
O=c1c2ccccc2ncn1C1CCCCC1	none
O=S(=O)(NC1CCCCC1)c1ccc(-c2csnn2)s1	CYP2C9 inh 61, CYP2C19 inh 100 (no result: D1 mod)
Cc1ccc(S(=O)(=O)N2CCCC2C(=O)O)s1 (configuration not stated)	none (no result: D1 mod)
CSCC[C@H](NC(=O)OC(C)(C)C)c1nnc(SCc2ccccc2)o1	CYP2C9 inh 60, CYP2C19 inh 79
Cc1cc(C)cc(OCC(=O)Nc2ccc(N3CCCC3)cc2)c1	none
COc1ccc2c(Cl)c(C(=O)NCCCn3ccnc3)sc2c1Cl	CYP2C9 inh 88, CYP2C19 inh 88 (no result: D1 mod)
COc1ccccc1-c1nn2c(C(F)(F)F)nnc2s1	none
COc1ccc(OC)c(-c2cc(C(=O)Nc3cc(C)n(Cc4ccc(Cl)cc4)n3)no2)c1	none
COc1cc(O)c2c(c1)OC(C)(C)CC2=O	none
CCCC(=O)Nc1ccc2oc(-c3ccc(OC)c(Br)c3)nc2c1	D1 mod -2.59
COc1ccc2c(c1)CC(C1(O)C(=O)Nc3ccccc31)C2=O (configuration not stated)	CYP2C19 inh 83
Cc1nc(N(C)Cc2ccccc2)c2nnn(Cc3ccccc3)c2n1	CYP2C9 inh 98, CYP2C19 inh 100 (no result: D1 mod)
C=C1C(=O)O[C@@H]2[C@H]1[C@@H](OC(=O)/C(C)=C/C)C/C(C)=C\C(=O)/C=C(\C)[C@@H]2O	none (no result: CYP2C9 inh, D1 mod, CYP2C19 act, CYP2C9 activ, CYP2C19 inh)
CCOc1cc(S(=O)(=O)NCc2cccs2)ccc1Cl	none
CCOc1ccccc1-c1cc(-c2ccc(OC)cc2)nc2c1c(=O)n(C)c(=O)n2C	none
O=C(OC(C(=O)NC1CCCCC1)c1ccccn1)c1cccs1 (configuration not stated)	none (no result: D1 mod)
O=C(CCC(=O)N1CCOCC1)Nc1nnc(C2CCCCC2)s1	none (no result: D1 mod)
CCCCOc1ccccc1C1C(C(=O)OC)=CN(CC)C=C1C(=O)OC	none (no result: hDAT+cocaine)
O=C(CC1Oc2ccccc2NC1=O)NCc1ccccc1 (configuration not stated)	CYP2C9 activ 2, CYP2C19 inh 66
CCOc1ccc(Br)cc1C1NC(=O)c2c(sc3c2CCN(C)C3)N1 (configuration not stated)	D1 mod -4.6 (no result: hDAT+cocaine, CYP2C9 inh, CYP2C19 act, CYP2C9 activ, CYP2C19 inh)
Cc1ccc(-c2csc3ncn(-n4c(C)ccc4C)c(=O)c23)o1	CYP2C19 inh 87.0
CCOc1ccc2c(C)c(C)c(=O)oc2c1OCC	CYP2C9 activ 2.5, CYP2C19 inh 50.8 (no result: D1 mod)
COc1cc(NS(=O)(=O)c2ccc(NC(=O)COc3ccccc3Cl)cc2)nc(OC)n1	CYP2C9 inh 95.9, CYP2C19 inh 85.8
O=C(COc1ccccc1Br)N1CCN(c2ccccc2)CC1	CYP2C19 inh 95 (no result: D1 mod)
CC[C@@H](C)C(NC(=O)OC(C)(C)C)c1cn([C@@H](Cc2ccc(O)cc2)C(=O)N2CCN(C(=O)OC(C)(C)C)CC2)nn1 (some centres not stated)	hDAT+cocaine 2 (no result: CYP2C9 inh, D1 mod, CYP2C19 act, CYP2C9 activ, CYP2C19 inh)
CCOc1nc2ccccc2nc1C	none (no result: D1 mod)
